For 30 compounds, Potency results are on record in PubChem BioAssay (Tox21).

Inconclusive results are not listed. A call without a number means that no potency is given here. Activity calls are given as the source filed them. Unless noted, calls follow the shape of the full dose curve.

Test system in the first assay: not listed separately
Description: qHTS assay to identify small molecule antagonists of the estrogen related receptor signaling pathway with the pleiotropic PPARgamma coactivator (PGC) from Tox21 10K library (AID 1224841; call rule not given here; also: actives are mostly falling curves and most rising ones were filed inactive; nearly all actives have a fitted effect of over 50% in size). As to conditions: PGC/ERR reporter cell line, ONE-Glo luciferase, 18 h; series mostly up to 92.4 µM. The method, boiled down: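 PGC/ERR cell line, 2,000 cells/well, pre-incubated 6 hours at 37 C, then exposed to compounds for 18 hours at 37 C; luciferase read with One-Glo luminescence after 30 min at room temperature.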
As to `N=C(N=C(N)N)N1CCOCC1`, the Potency entry is “inactive”.
Turning to `Cn1sccc1=O`, the Potency entry was “inactive”.
Regarding `CCN(CC)CCOC(=O)C1(c2ccccc2)CCCC1`, the Potency entry was “inactive”.
As to `CC(C)(C)c1ccc(OCC2CO2)cc1` (centres undefined), the Potency entry was “inactive”.
With `Cc1cc(NC(=O)C(=O)O)cc(C)c1Oc1ccc(O)c2c1CCC2`, the Potency result was “inactive”.
On the same count and under the same terms, next, `CC(=O)CC(=O)c1ccccc1`: “inactive”; `CCCCCCCCC(CO)CCCCCC` (centres undefined): “inactive”; `C1=Cc2ccccc2C1`: “inactive”.
On the same count and under the same terms, then `Cc1cc(O)ccc1N`, with “inactive”; and `C#CCOC(=O)[C@@H](C)Oc1ccc(Oc2ncc(Cl)cc2F)cc1`, with “inactive”; and `COc1cc(C(C)(C)C)c(O)c(C(C)(C)C)c1`, with “inactive”.
The same measure, in the same setting: next, `NCc1ccccc1`: “inactive”.

Test system in another assay: not listed separately
Description: qHTS assay to identify small molecule agonists of the estrogen related receptor signaling pathway with the pleiotropic PPARgamma coactivator (PGC) from Tox21 10K library (AID 1224842; active = well fitted activation curve with a large enough effect in the repeat runs; also: nearly all actives have a fitted effect of over 15% in size). Particulars: PGC/ERR reporter cell line, luciferase ONE-Glo, 18 h; series mostly up to 92.4 µM. In outline: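 PGC/ERR reporter cell line, 2,000 cells per well, incubated 6 h at 37 C before 23 nL compound in DMSO was added. After 18 h at 37 C, One-Glo luminescence read following 30 min at room temperature.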
In the case of `N=C(N=C(N)N)N1CCOCC1`, the Potency entry is “inactive”.
Still for that read-out and setting: next, `CCN(CC)CCOC(=O)C1(c2ccccc2)CCCC1`: “inactive”; `CC(C)(C)c1ccc(OCC2CO2)cc1` (centres undefined): “inactive”; `Cc1cc(NC(=O)C(=O)O)cc(C)c1Oc1ccc(O)c2c1CCC2`: “inactive”.
For the compound `CCCCCCCCC(CO)CCCCCC` (centres undefined), the Potency entry is “inactive”.
Same read-out and setting: then `C1=Cc2ccccc2C1`, with “inactive”.
The same measure, in the same setting: then `COc1ccc2[nH]c(S(=O)Cc3ncc(C)c(OC)c3C)nc2n1` (centres undefined), with “inactive”.
Same read-out and setting: next, `C#CCOC(=O)[C@@H](C)Oc1ccc(Oc2ncc(Cl)cc2F)cc1`: “inactive”.
In the case of `COc1cc(C(C)(C)C)c(O)c(C(C)(C)C)c1`, the Potency entry was “inactive”.
Still for that read-out and setting: then `NCc1ccccc1`, with “inactive”.

In a further assay the target is Thyrotropin receptor (Homo sapiens) (UniProt P16473). The assay can be described thus: qHTS assay to identify small molecule agonists of the thyroid stimulating hormone receptor (TSHR) signaling pathway (AID 1224843). Also: nearly all actives have a fitted effect of over 45% in size. As to conditions: TSHR-HEK293 cells, cAMP HTRF, agonist mode, 30 min; series mostly up to 92.4 µM. In outline: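 TSHR-HEK293 cells in agonist mode, 30 min room-temperature step, then cAMP measured by competitive HTRF (cAMP-d2 with anti-cAMP cryptate) after 1 h at room temperature. Tested at 15 concentrations in triplicate.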
Chain of Thyrotropin receptor (Homo sapiens) (P16473 whole entry, looked up): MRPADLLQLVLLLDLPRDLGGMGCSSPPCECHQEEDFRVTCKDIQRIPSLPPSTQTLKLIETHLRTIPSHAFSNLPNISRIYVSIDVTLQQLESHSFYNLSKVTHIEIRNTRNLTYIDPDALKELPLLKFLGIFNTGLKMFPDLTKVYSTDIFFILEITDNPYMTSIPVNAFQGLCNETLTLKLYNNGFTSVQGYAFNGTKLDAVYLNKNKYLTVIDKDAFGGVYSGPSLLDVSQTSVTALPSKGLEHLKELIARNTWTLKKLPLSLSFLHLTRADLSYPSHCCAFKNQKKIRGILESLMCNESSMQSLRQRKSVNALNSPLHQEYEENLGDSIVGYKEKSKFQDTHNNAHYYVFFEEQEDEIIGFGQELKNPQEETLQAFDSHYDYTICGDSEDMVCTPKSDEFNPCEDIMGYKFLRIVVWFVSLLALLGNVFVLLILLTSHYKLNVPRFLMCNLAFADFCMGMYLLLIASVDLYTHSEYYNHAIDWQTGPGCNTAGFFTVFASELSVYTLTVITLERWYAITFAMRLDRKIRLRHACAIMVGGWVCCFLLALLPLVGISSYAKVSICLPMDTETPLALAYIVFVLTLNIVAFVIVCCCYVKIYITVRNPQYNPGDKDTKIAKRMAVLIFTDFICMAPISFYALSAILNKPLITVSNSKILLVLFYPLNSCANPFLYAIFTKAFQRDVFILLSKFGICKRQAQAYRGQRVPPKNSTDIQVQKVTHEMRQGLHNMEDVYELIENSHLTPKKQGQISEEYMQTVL
As to `CCCCCCOC(=O)CCC`, the Potency entry is “inactive”.
`Cc1ccc(O)c([C@H](CCN(C(C)C)C(C)C)c2ccccc2)c1`: the Potency result is “inactive”.
Still for that read-out and setting: then `C1CCC2OC2C1` (centres undefined), with “inactive”; and `Cn1sccc1=O`, with “inactive”; and `CC(C)CCCC(C)CCO` (centres undefined), with “inactive”.
Same read-out and setting: next, `Cc1cc(C)c(S(=O)(=O)O)cc1N=Nc1cc(S(=O)(=O)O)c2ccccc2c1O`: “inactive”.
As for `Oc1ccc2c(c1)OCO2`, the Potency result is “inactive”.
Still for that read-out and setting: next, `O=C1CCCCCO1`: “inactive”; `CC(C)(C)c1ccc(OCC2CO2)cc1` (centres undefined): “inactive”; `COC(Cc1ccccc1)OC`: “inactive”.
With `CC(Cc1cccc(C(F)(F)F)c1)NCCOC(=O)c1ccccc1` (centres undefined), the Potency entry is “inactive”.
As for `N#CCc1cccc(C(F)(F)F)c1`, the Potency entry is “inactive”.
`COc1ccc([C@@H]2Sc3ccccc3N(CCN(C)C)C(=O)[C@@H]2OC(C)=O)cc1`: the Potency result was “inactive”.
As to `CCOC(=O)C1=C(C)NC(C)=C(C(=O)OC)C1c1cccc([N+](=O)[O-])c1` (centres undefined), the Potency entry is “inactive”.
For the compound `CCCCOC(O)CC` (centres undefined), the Potency result was “inactive”.
For the compound `CCCCCCCCC(CO)CCCCCC` (centres undefined), the Potency result was “inactive”.
On the same count and under the same terms, next, `CN(C)CC/C=C1\c2ccccc2COc2ccccc21`: “inactive”; `Cc1cc(O)ccc1N`: “inactive”.
`CCCCCCCCCCCCCCCBr`: the Potency result is “inactive”.
The same measure, in the same setting: then `N#Cc1c(F)cccc1F`, with “inactive”.
The same measure, in the same setting: next, `CN(C)CCCNCCCN`: “inactive”.
Still for that read-out and setting: then `NCc1ccccc1`, with “inactive”.
